# Shiga inhibitor: inhibitors of Shiga toxin in Vero cells; Vero cells, Shiga toxin protein synthesis inhibition reporter; inhibition, % at 38.7 µM; 290,000 tested, 9.2% active; AID 2315; in the data active = inhibition mostly above about 28%, no sharp cut-off; inactive = mostly below about 43%
# AmpC inh detg: inhibitors of E. coli AmpC beta-lactamase with detergent; Potency, µM (highest dose often 114 µM), most hits filed as inhibitors; 370,000 tested, 0.041% active; AmpC hydrolysis of nitrocefin, absorbance 480 nm, 0.01% Triton; P00811; AID 485294; note: nearly all actives have a fitted effect of over 25% in size
# Target sequence (P00811 whole entry, looked up): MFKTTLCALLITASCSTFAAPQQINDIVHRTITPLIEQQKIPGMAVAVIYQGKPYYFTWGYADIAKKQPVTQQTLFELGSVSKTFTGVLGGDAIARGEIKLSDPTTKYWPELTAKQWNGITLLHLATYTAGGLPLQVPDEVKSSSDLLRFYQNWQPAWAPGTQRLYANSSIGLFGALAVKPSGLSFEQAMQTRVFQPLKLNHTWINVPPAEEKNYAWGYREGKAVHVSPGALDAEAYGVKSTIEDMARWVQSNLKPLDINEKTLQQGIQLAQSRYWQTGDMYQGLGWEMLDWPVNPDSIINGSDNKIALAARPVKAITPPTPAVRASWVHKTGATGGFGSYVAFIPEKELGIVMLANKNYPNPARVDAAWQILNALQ
#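 AmpC (5.3 nM in the dispensed reagent) in 20 mM phosphate pH 7.0 with 0.01% (detergent screen) or 0.0001% Triton X-100 was preincubated with compounds for 15 min at room temperature. Nitrocefin was then added from an 800 uM solution, and hydrolysis was followed at 480 nm.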
# Cycloheximide cs: counter-screen for Shiga toxin inhibitors: cycloheximide protein synthesis inhibition; cell reporter, cycloheximide protein synthesis inhibition counterscreen; max response, %; 300,000 tested, 12% active; in the data active = max response mostly above about 13%, no sharp cut-off; inactive = mostly below about 14%; note: read at 38.3 µM for the half of the compounds with a filed dose
# NS1 inh: influenza NS1 inhibition; Potency, µM (doses to about 46.1 µM); 270,000 tested, 0.4% active; AID 2326; calls by dose curve; note: actives are rising curves; nearly all actives have a fitted effect of over 50% in size
#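 A cell-based growth assay was used: compounds that relieve NS1-induced slow growth of budding yeast raise OD600. Assay medium was yeast nitrogen base with ammonium sulphate and -URA supplement, pH 6.0, with 2% galactose.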
# AmpC no deterg: AmpC beta-lactamase inhibition without detergent | 330,000 tested, 0.52% active | AmpC nitrocefin hydrolysis, absorbance 480 nm, 0.0001% Triton | Potency, µM (series often up to 57.1 µM), usual class: inhibitors | AID 485341 | P00811; note: nearly all actives have a fitted effect of over 20% in size
#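 20 mM phosphate pH 7.0 + 0.01% (detergent screen) or 0.0001% Triton X-100; 5.3 nM AmpC reagent; cpd preinc 15 min RT; nitrocefin (800 uM stock) to start; A480 q20 s × 4 min; Activity was normalised to no-enzyme and no-compound control wells.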
# A number is an active result; 0 = inactive; ? = inconclusive; - = no result shown; + = active, no number; [ ] = dose if it differs, or a comment. This is one part of a sample in which hits are shown more often than they occur. Unless noted, calls come from the whole dose curve; as a rule, active = well fitted curve in the direction sought with a large enough effect; inconclusive = small, poorly fitted or top-dose-only effect, or another doubt; inactive = no such curve, though single readings can be large; an effect the other way counts as inactive or inconclusive.
SMILES,Shiga inhibitor,AmpC inh detg,Cycloheximide cs,NS1 inh,AmpC no deterg
C/C(=N/NC(=O)c1ccc2c(c1)OCO2)c1ccc(Br)s1,49,0,0,-,0
COC(=O)c1ccc(-c2nc3cc(Cl)c(N)cc3s2)cc1,106.3,0,48.1,0,0
c1csc(C2=NNC(=NC3CCCCC3)SC2)c1,75,0,37,-,0
CN1CCN(/N=C/c2ccc(Br)cc2)CC1,0,0,46.8,-,0
CCCC(=O)N1CCN(c2ccc(NC(=O)c3sc4ccccc4c3Cl)cc2)CC1,0,0,0,0,0
CCCn1nnc(NC(=O)c2cccc(OCc3ccccc3)c2)n1,0,0,0,0,0
O=C(Nc1nc(-c2ccccn2)cs1)c1cc2ccccc2o1,58,0,42,-,0
CCOC(=O)C1CCCN(c2ncnc3c2oc2ccccc23)C1 (stereo not drawn),0,?,17.5,0,0
CCN(CC)C(=N)/C(C#N)=N/Nc1ccc(C)cc1,86.8,0,43.9,0,0
CCOC(=O)c1c(-c2ccccc2)oc2ccc(NS(=O)(=O)c3ccc(C)cc3)cc12,-,0,-,-,-
COc1cc(/C=N/Nc2ccc(Cl)c(C(=O)O)c2)ccc1OCC(=O)N1C(C)CCCC1C (stereo not drawn),59,0,0,-,0
CSc1nc(O)c(Nc2cccc(Cl)c2)c(=O)[nH]1,0,0,0,0,0
Cc1ccc(C(=O)CSc2nnc(N)s2)c(C)c1,78,0,38,0,0
Cc1nc(-c2ccccc2)sc1C(=O)Nc1ccccc1F,0,0,46,0,0
COc1ccc(C(=O)Nc2ccc(N3CCCC3)cc2)cc1OC,51.4,0,34.3,0,0
Cc1ccc(OCC(O)CNC2CCCC2)cc1C (stereo not drawn),-,0,0,0,0
O=C(C[n+]1cccc(CNC(=O)c2ccc(OC(F)F)cc2)c1)Nc1cccc(C(F)(F)F)c1,0,?,0,0,0
O=C(NCc1cccnc1)Nc1ccc2c(c1)OCO2,128,0,27,-,0
CCOC(=O)CC(=O)CSc1nc2ccc(OC)cc2cc1C,51,0,21,0,0
CCOC(=O)c1sc2ccccc2c1S(=O)(=O)Nc1ccc(OC)c(Cl)c1,-,0,-,-,-
CCCNc1nc(C)nc2c1cnn2CCc1ccccc1,0,0,19,0,0
Cc1ccc(-c2noc(-c3cccs3)n2)cc1,67,0,70,0,0
Cc1csc(NC(=O)Cc2c[nH]c3ccccc23)n1,72,0,0,0,0
CN1C(=O)/C(=C/c2ccc(C(=O)Nc3ccc(O)cc3C(=O)O)cc2)SC1=S,0,0,0,0,0
COc1cc(C(=O)NCCOc2ccccc2C)c(Br)c(OC)c1OC,0,0,0,0,0
SMILES,Shiga inhibitor,AmpC inh detg,Cycloheximide cs,NS1 inh,AmpC no deterg
Cc1ccc(-c2noc(-c3ccccc3F)n2)cc1,108,0,27,-,0
COC(=O)NCC(C)OC(=O)Nc1cccc(Cl)c1 (stereo not drawn),0,0,10.7,0,0
Cc1ccc(S(=O)(=O)N2CCOCC2)cc1C(=O)Nc1nc2ccccc2[nH]1,0,0,18,0,0
COc1ccc(C(=O)NCc2ccc3c(c2)cc(C)n3C)cc1,0,0,0,0,0
COc1ccccc1NC(=O)Cn1c(C)nc2c(sc(=S)n2Cc2ccco2)c1=O,0,0,0,0,0
Cc1ccc(NC(=O)N(C2CCCCC2)C(C)c2cccnc2)cc1C (stereo not drawn),0,?,0,0,0
Cc1ccc(C2=CC(=O)C[C@H](c3ccc(Cl)cc3)C2)cc1,-,0,-,-,0
COc1ccc(S(=O)(=O)N2CCOC2CNC(=O)C(=O)NCCc2c[nH]c3ccccc23)cc1 (stereo not drawn),0,?,0,0,0
Cc1c(CCN)ccc2c1[nH]c1ccccc12,0,0,17,0,0
COc1cc(OC)cc(-c2nnc(NC(=O)CCS(=O)(=O)c3ccc(C)cc3)o2)c1,-,0,-,-,0
CC(=O)c1ccc(NC(=O)/C=C/c2ccc(C)cc2)cc1,0,0,0,0,0
Cc1ccc(-n2nnc(-c3cccnc3Cl)n2)cc1,87.2,0,47.2,0,0
CCOC(=O)c1csc(NC(=O)c2ccc(N3C(=O)CCC3=O)cc2)n1,0,0,0,-,0
O=C(NN=C1CCCCCC1)NC1CCCCC1,51,0,30,0,0
Clc1ccc(-n2nnc(-c3cccnc3Cl)n2)cn1,49.6,0,34.8,0,0
Cc1cc(NC(=O)C2CC=CCC2C(=O)O)ccc1NC(=O)c1ccccc1 (stereo not drawn),25,0,0,0,0
C=CCn1c(-c2ccc(N)cc2)nc2ccccc21,49.9,0,0,0,0
CCOC(=O)CC(=O)CSc1nnc(Cn2c(=O)sc3ccccc32)n1C,0,0,0,0,0
Cc1ccc(/C=C/C(=O)NCc2ccccn2)o1,0,0,0,0,0
CCCc1cc(=O)[nH]c(SC(C)C(=O)N2c3ccccc3CC2C)n1 (stereo not drawn),-,0,-,-,0
COc1ccc(CNC(=O)c2ccc(CNc3c(NC4CCCCC4)c(=O)c3=O)cc2)cc1,0,?,45.6,0,0
CC(C)CN(CC(C)C)C(=O)c1cc2c(=O)n3ccccc3nc2s1,0,0,0,0,0
Cc1nn(-c2ccccc2)c(Cl)c1/C=N/Nc1nc2ccccc2n1C,79,0,54,?,0
Cc1cccc(C(=O)N/N=C/c2ccc[nH]2)c1,80,0,24,0,0
Cc1ccc(/C=N/NC(=O)C(O)c2ccccc2)o1 (stereo not drawn),0,0,0,0,0
SMILES,Shiga inhibitor,AmpC inh detg,Cycloheximide cs,NS1 inh,AmpC no deterg
CCOc1ccccc1Nc1sc(C(=O)c2ccc(Cl)cc2)c(N)c1C#N,-,0,-,-,-
Cc1ccc(CSCc2ccc(C(=O)NC3CC3)o2)cc1,0,0,0,0,0
O=C(O)CO,0,-,0,-,-
COc1ccc(-c2csc(NC(=O)c3cccc(S(=O)(=O)N4CCN(C)CC4)c3)n2)cc1,0,0,0,?,0
CCCCNC(=O)CN1C(=O)c2c(c3ccccc3n2C)C1c1ccc(OC)cc1 (stereo not drawn),-,0,-,-,-
O=C(Nc1cccc(-c2cn3ccsc3n2)c1)c1ccccc1,0,0,0,0,0
O=C(CN1C(=O)CC(c2ccccc2)Sc2ccccc21)NCC1CCCO1 (stereo not drawn),0,0,0,-,0
CC(C)(C)c1ccc(/C=C/C(=O)Nc2ccc(S(N)(=O)=O)cc2)cc1,-,0,-,-,-
CCN(CC)c1ccc(CNc2ccc(Br)cn2)cc1,88,?,33,0,0
CCCn1nnc(NC(=O)c2sc3ccccc3c2Cl)n1,99.7,?,41.2,0,0
O=C(Cc1cccs1)NCc1ccc2c(c1)OCO2,53.2,0,17.4,0,0
Cc1ccc(-c2csc(NC(=O)c3ccno3)n2)cc1,0,?,22,0,0
CCOC(=O)c1cc2c(C)n(-c3ccc(OCC)cc3)c(C)c2ccc1=O,0,?,16.0,0,0
Cc1ccc(C)c(OCc2cc(C(=O)N3CCN(c4ccccc4C)CC3C)no2)c1 (stereo not drawn),113,0,31,0,0
C/C(=N\NC(=O)c1cccc2ccccc12)c1ccccn1,0,0,0,0,0
COc1ccc(OC)c(C(=O)NC(CC(N)=O)c2ccc(NCc3ccccn3)c([N+](=O)[O-])c2)c1 (stereo not drawn),0,?,0,0,0

# High-throughput results (PubChem BioAssay)
